Source: PubChem BioAssay (National Center for Advancing Translational Sciences (NCATS))
Cruzain inh noDet = qHTS Assay for Promiscuous and Specific Inhibitors of Cruzain (without detergent); 200,000 tested, 2.3% active; Potency, µM, inactives show max response, negative = inhibition, actives largely listed as inhibitors; AID 1476, 2009; purified cruzain, Z-FR-AMC fluorescence, no detergent;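 further: plate controls were enzyme without inhibitor for no effect and buffer without enzyme for full effect; nearly all actives have a fitted effect of over 40% in size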
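Detergent-free condition (0.00005% Triton X-100) in acetate buffer pH 5.5 with DTT. 1.5 nM enzyme and compound were pre-mixed 15 min, then 2 uM Z-FR-AMC substrate added; reaction progress from fluorescence change between first and third reads (60 s).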
Cruzain Triton = qHTS Assay for Promiscuous and Specific Inhibitors of Cruzain (with detergent); Cruzipain (Trypanosoma cruzi), P25779; purified cruzain, Z-FR-AMC fluorescence, 0.01% Triton; Potency, µM, for the others: max response, negative = inhibition, hits mostly inhibitors; 200,000 tested, 0.43% active;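 further: plate controls were neutral wells for no effect and buffer without enzyme for full effect; nearly all actives have a fitted effect of over 40% in size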
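Read-out: AMC fluorescence (360 nm excitation, 450 nm emission), four reads over 2 min, first-to-third difference used. Conditions: cruzain 1.5 nM, Z-FR-AMC 2 uM, pH 5.5 acetate, 5 mM DTT, 0.01% Triton X-100.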
Papain inh = qHTS Assay for Inhibitors of Papain: Counterscreen for Cruzain Assay. Potency, µM, for the others: max response, negative = inhibition, usual class: inhibitors. purified papain, Z-FR-AMC fluorescence cleavage. shares compounds with Cruzain Triton. 410 tested, 41% active;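 further: 0% = no-compound wells and -100% = no-enzyme wells; nearly all actives have a fitted effect of over 35% in size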
Target sequence (P00784 whole entry, looked up): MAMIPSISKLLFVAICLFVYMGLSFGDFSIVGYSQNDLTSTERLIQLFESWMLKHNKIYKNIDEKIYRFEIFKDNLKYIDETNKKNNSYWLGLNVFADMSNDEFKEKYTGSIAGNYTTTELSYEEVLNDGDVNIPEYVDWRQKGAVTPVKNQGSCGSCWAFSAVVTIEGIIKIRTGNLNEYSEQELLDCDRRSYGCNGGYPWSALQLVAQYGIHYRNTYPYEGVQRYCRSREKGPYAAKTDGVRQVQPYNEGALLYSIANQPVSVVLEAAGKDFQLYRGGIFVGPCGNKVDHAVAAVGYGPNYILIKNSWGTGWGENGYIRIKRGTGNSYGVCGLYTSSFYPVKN
Numbers without * were called inactive. This is a sample that favours compounds with a hit; in the whole collection about 2.5% have one here. The call rests on the fitted dose curve; in most records, active means well fitted curve in the direction sought with a large enough effect; inconclusive means small, poorly fitted or top-dose-only effect, or another doubt; inactive means no such curve, though single readings can be large; an effect the other way counts as inactive or inconclusive. Potency means the concentration at half of the fitted maximal effect.

Results for O=C(CSc1ccc(Cl)cc1)Nc1nnc(-c2cccc([N+](=O)[O-])c2)s1 ?
Cruzain inh noDet: inconclusive; Cruzain Triton: -1.6%

What do the screens show for `CC(C)(C)c1ccc(OCCn2c(CCNC(=O)C3CCCCC3)nc3ccccc32)cc1`?
Papain inh: -20.4%

How did N#C/C(=C\c1cn(Cc2ccccc2F)c2ccccc12)C(=O)NCc1ccco1 do in these assays?
Cruzain inh noDet: -2.7%; Cruzain Triton: -3.5%

What do the screens show for `CC(=O)Nc1nc(-c2ccc(Br)s2)cs1`?
Cruzain inh noDet: 12.6µM*; Cruzain Triton: 2.7%

How did C(/Oc1ccccc1)=C1\Nn2c(nnc2-c2cc(-c3ccccc3)n[nH]2)S1 do in these assays?
Papain inh: 10.5%

Results for CCOC(=O)c1c(C)oc2ncnc(Nc3ccc(OC)cc3OC)c12 ?
Cruzain inh noDet: -18.5%; Cruzain Triton: -0.6%

Results for COc1ccc(-c2cc(-c3cccs3)c(C#N)c(SCC(=O)NCc3ccccc3OC)n2)cc1 ?
Cruzain inh noDet: inconclusive; Cruzain Triton: 5.7%

How did Cc1cccc2c1[nH]c1nc(N/N=C\c3ccco3)nnc12 do in these assays?
Cruzain inh noDet: -10.5%; Cruzain Triton: -1.3%

What do the screens show for `Cc1nn(C)c(C)c1S(=O)(=O)N(CC(=O)NCCc1ccc(Cl)cc1)c1ccc(C(C)C)cc1`?
Cruzain inh noDet: inconclusive; Cruzain Triton: -2.8%

Results for Cc1ccc(C(=O)NCC(c2ccc3c(c2)OCO3)N2CCN(c3ccc(F)cc3)CC2)cc1 (stereo unspecified) ?
Cruzain inh noDet: -0.7%; Cruzain Triton: -1.4%

Results for O=C(CNC(=O)C1CCCCC1)OC(C(=O)c1ccccc1)c1ccccc1 (stereo unspecified) ?
Papain inh: 2.5%

Results for O=C(NCC1CC1)c1ccc2nc(-c3ccoc3)c(-c3ccoc3)nc2c1 ?
Papain inh: -4.6%

How did COCCn1c(=O)c(-c2ccc(OC)cc2)nc2cnc(N3CCNCC3)nc21 do in these assays?
Cruzain inh noDet: 2.8%; Cruzain Triton: -1.0%

How did Cc1cc(NC(=O)CSc2nc3c([nH]c4ccccc43)c(=O)n2-c2ccccc2F)no1 do in these assays?
Cruzain inh noDet: -17.9%; Cruzain Triton: -4.5%

What do the screens show for `CC(=O)Nc1ccc(-c2nnc(SCC(=O)c3ccc([N+](=O)[O-])cc3)o2)cc1`?
Cruzain inh noDet: 0.4%; Cruzain Triton: -1.7%

Results for N#Cc1nc(N2CCCC2)nc(N2CCCC2)n1 ?
Cruzain inh noDet: 5.01µM*; Cruzain Triton: 7.94µM*; Papain inh: 5.62µM*

How did CCCC1CC(C(=O)N[C@H](C(C)O)C2OC(SC)[C@@H](O)C(O)C2O)N(C)C1 (stereo partly specified) do in these assays?
Cruzain inh noDet: 11.7%; Cruzain Triton: -4.4%

How did Cc1cc(C)cc(NC(=O)C(CC(C)C)NC(=O)C2CCCCC2)c1 (stereo unspecified) do in these assays?
Cruzain inh noDet: 3.6%; Cruzain Triton: -2.1%

What do the screens show for `NNC(=O)Cn1c(SCc2ccccc2)nc2ccccc21`?
Cruzain inh noDet: -1.4%; Cruzain Triton: 2.8%; Papain inh: 2.7%

Results for O=C(CSCc1ccccc1Cl)N1CCN(c2ccc(F)cc2)CC1 ?
Cruzain inh noDet: 9.2%; Cruzain Triton: -0.3%

What do the screens show for `Cc1cc(C)c(S(=O)(=O)Nc2ccc(-c3ccc(N4CCCCCC4)nn3)cc2)c(C)c1`?
Cruzain inh noDet: inconclusive; Cruzain Triton: -4.8%

What do the screens show for `CC1=C(C(=O)Nc2ccccc2)C(c2ccccc2C)n2nc(SCC(=O)c3ccc(C)cc3)nc2N1` (stereo unspecified)?
Cruzain inh noDet: 2.7%; Cruzain Triton: 0.7%

How did S=C(NCc1ccncc1)Nc1cccc(Cl)c1 do in these assays?
Cruzain inh noDet: 13.2%; Cruzain Triton: -1.0%

What do the screens show for `C[C@H](NC[C@H](O)CP(=O)(O)Cc1ccccc1)c1ccc(Cl)c(Cl)c1`?
Cruzain inh noDet: 12.3%; Cruzain Triton: -4.5%

How did CC(C)[C@H](NC(=O)c1ccccc1)C(=O)OCC(=O)Nc1ccc(Cl)cc1C(F)(F)F do in these assays?
Cruzain inh noDet: -1.8%; Cruzain Triton: -3.2%

What do the screens show for `O=C(NC(=S)Nc1ccc(N2CCCCC2)c(Cl)c1)c1ccc2c(c1)OCCO2`?
Cruzain inh noDet: 25.1µM*; Cruzain Triton: -0.9%

How did C/C(=N\NC(=O)CNC(=O)C(c1ccccc1)c1ccccc1)c1ccccc1 do in these assays?
Cruzain inh noDet: 12.6µM*; Cruzain Triton: 4.6%

Results for CCOc1ccc(CN2C(=O)c3ccccc3Sc3ccc(C(=O)NCc4ccc(C)cc4)cc32)cc1 ?
Cruzain inh noDet: 10µM*; Cruzain Triton: -1.3%; Papain inh: 8.1%

How did COC(=O)Cn1c(=NC(=O)c2ccc(Cl)s2)sc2cc(F)ccc21 do in these assays?
Cruzain inh noDet: 25.1µM*; Cruzain Triton: -9.3%
